# Measured values: PubChem BioAssay (NCI)
# This is part of a sample that, as a whole, favours compounds with a hit. Of some 83,000 tested, about 20% had one in any assay.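 Assay: single dose, 48 h. Readout: percent growth (0 = no net growth; negative = cell death). Active: <10.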 Active and inactive are the calls of the source.
# Tested on: NCI-H23 lung
# Experiment: NCI-60 one-dose screen, 48 h (100 = growth as untreated, 0 = no growth, -100 = all killed)
# Details: 10 µM unless noted
row,SMILES,growth
1,COc1ccccc1N1CCN(CCCOc2ccc(C(=O)/C=C3/C(=O)Nc4ccccc43)cc2)CC1,45.3% (inactive)
2,CCC[S@](=O)c1ccc2nc(NC(=O)OC)[nH]c2c1,98.2% (inactive)
3,FC(F)(F)c1ccc2c(Nc3cccc(C4CC(c5ccccc5)=NN4c4ccc(Cl)cc4)c3)ccnc2c1 (centres undefined),61% (inactive)
4,COc1cc(NC(=O)c2cc(O)c(C/C=C(\C)CCC=C(C)C)c(O)c2)cc2c1O[C@]1(C)CC[C@@H](O)C(C)(C)[C@H]1C2,25.1% (inactive)
5,CCOC(=O)c1c(C)nc2c(c1N)/C(=C/c1cccs1)C(=O)N2Cc1ccccc1,74.5% (inactive)
6,CS(=O)(=O)O[C@@H]1C(=O)N(c2cc3c4ccccc4ccc3c3ccccc23)[C@H]1c1ccc(F)cn1,49.5% (inactive)
7,Cc1cccc(NC(=O)c2sc3nc4c(cc3c2N)CN(Cc2ccccc2)CC4)c1C,51.3% (inactive)
8,C#Cc1ccccc1NC(=O)c1sc2nc3c(cc2c1N)CCCCC3,88% (inactive)
9,C=CCn1c(SCC(=O)Nc2ccc(C(=O)/C=C/c3ccc(Cl)cc3)cc2)nnc1-c1cc(OC)c(OC)c(OC)c1,92.9% (inactive)
10,Oc1ccccc1-c1nc2c3ccccc3c3ccccc3c2o1,85.5% (inactive)
11,COc1ccc(-c2cc(-c3nnc(SCC(=O)Nc4ccc(/C(C)=N\O)cc4)o3)c3ccccc3n2)cc1,99.5% (inactive)
12,NC(N)=NC(N)=Nc1cc2ccccc2c2ccccc12,44.8% (inactive)
13,O=C1Nc2ccc(Cl)cc2/C1=N/c1nc(-c2ccc(Cl)cc2)cs1,7.9% (active)
14,c1ccc(Sc2ncccn2)nc1,93% (inactive)
15,COc1cc2c(Nc3ccc(NC(=O)Nc4ccc(Cl)c(C(F)(F)F)c4)c(Cl)c3)ncnc2cc1OCCCN1CCN(C)CC1,17.2% (inactive)
16,CC(C)C1=C[C@@]23CC[C@H]4[C@](C)(COCCC#N)CCC[C@]4(C)[C@H]2C[C@@H]1[C@@H]1[C@H]3[C@@H](OCCC#N)CC[C@@H]1OCCC#N,35.7% (inactive)
17,COc1cc2nc3c(=O)n(CCN(C)C)cnn3c(=O)c2cc1OC,95.9% (inactive)
18,Cc1nccc2c3ccc(OCc4cn(-c5ccc(Br)cc5)nn4)cc3n(CC(C)C)c12,40.1% (inactive)
19,CC(C)(C)c1nc2c(s1)c1nc(N)ncc1c1ccc(NS(=O)(=O)c3c(F)cccc3F)c(F)c12,78.5% (inactive)

row,SMILES,growth
1,Cc1c(Cl)cccc1NC(=O)c1sc2nc3c(cc2c1N)CCCCCC3,42.7% (inactive)
2,COc1ccc(-c2[nH]c3ccccc3c2C=C(C#N)C#N)cc1,2.52% (active)
3,COc1ccc(-c2nnc(N3CCN(C(=O)CN4CCN(c5ccccc5)CC4)CC3)nc2-c2ccc(OC)cc2)cc1,48.3% (inactive)
4,Sc1cccc2cccnc12,55.4% (inactive)
5,COc1ccc2nc(-c3ccc(Cl)cc3)cc(-c3nnc(SC/C(=N/O)c4ccccc4)o3)c2c1,26.1% (inactive)
6,C=C(C)[C@@H]1CC[C@]2(C(=O)NCCCO)CC[C@]3(C)[C@H](CC[C@@H]4[C@@]5(C)CCCNC(C)(C)[C@@H]5CC[C@]43C)[C@@H]12,77.3% (inactive)
7,C=C1C(=O)O[C@H]2[C@H]1CC/C(COC(=O)NCC(=O)Nc1ccc(OC)c(C(N)=O)c1O)=C\CC[C@@]1(C)O[C@@H]21,95.6% (inactive)
8,COc1ccc2nc3c(n2c1)C(=O)C(=O)c1ccccc1-3,-42.1% (active)
9,COc1ccc(C(C)c2cc(OC)c(OC)c(OC)c2)cc1 (centres undefined),28.9% (inactive)
10,COc1cc(NCC(=O)Nc2cc(Nc3cccc(C(F)(F)F)c3)ncn2)c(Cl)c(OC)c1Cl,91.9% (inactive)
11,O=C1Nc2ccccc2C12C=C(c1ccccc1)Nc1c2c(-c2ccccc2)nn1-c1ccccc1 (centres undefined),84.1% (inactive)
12,CN(C)C1=NCCN1,99.3% (inactive)
13,COc1cc(N=Nc2cc(S(=O)(=O)O)cc3cc(S(=O)(=O)O)cc(O)c23)c(C)cc1N=Nc1c(S(=O)(=O)O)cc2cc(Nc3ccccc3)ccc2c1O,99.8% (inactive)
14,O=C1NN(c2ccccc2)C(c2ccc(Cl)cc2)N2CCC[C@H]12 (some centres undefined),90.7% (inactive)
15,COc1cc(C(=O)Nc2cc(O)c(C/C=C(\C)CCC=C(C)C)c(O)c2)cc2c1O[C@]1(C)CC[C@@H](O)C(C)(C)[C@H]1C2,27.8% (inactive)
16,COC(=O)CCc1cc(O)c2c(c1)[C@@H](C(=O)OC)[C@H](c1ccc(O)c(O)c1)O2,76.5% (inactive)
17,Cc1nc2sc(C(=O)Nc3ccccc3Cl)c(N)c2cc1C(C)O (centres undefined),93.5% (inactive)
18,NS(=O)(=O)c1ccc(C2C3=C(CCCC3=O)OC3=C2C(=O)c2ccccc2C3=O)cc1 (centres undefined),-31.3% (active)

# Tested on: NCI-H226 lung
# Experiment: as above
# Details: 10 µM unless noted
row,SMILES,growth
1,COc1ccccc1N1CCN(CCCOc2ccc(C(=O)/C=C3/C(=O)Nc4ccccc43)cc2)CC1,53% (inactive)
2,CCC[S@](=O)c1ccc2nc(NC(=O)OC)[nH]c2c1,89.9% (inactive)
3,FC(F)(F)c1ccc2c(Nc3cccc(C4CC(c5ccccc5)=NN4c4ccc(Cl)cc4)c3)ccnc2c1 (centres undefined),68.1% (inactive)
4,COc1cc(NC(=O)c2cc(O)c(C/C=C(\C)CCC=C(C)C)c(O)c2)cc2c1O[C@]1(C)CC[C@@H](O)C(C)(C)[C@H]1C2,38% (inactive)
5,CCOC(=O)c1c(C)nc2c(c1N)/C(=C/c1cccs1)C(=O)N2Cc1ccccc1,77.5% (inactive)
6,CS(=O)(=O)O[C@@H]1C(=O)N(c2cc3c4ccccc4ccc3c3ccccc23)[C@H]1c1ccc(F)cn1,63.2% (inactive)
7,Cc1cccc(NC(=O)c2sc3nc4c(cc3c2N)CN(Cc2ccccc2)CC4)c1C,60% (inactive)
8,C#Cc1ccccc1NC(=O)c1sc2nc3c(cc2c1N)CCCCC3,88.3% (inactive)
9,C=CCn1c(SCC(=O)Nc2ccc(C(=O)/C=C/c3ccc(Cl)cc3)cc2)nnc1-c1cc(OC)c(OC)c(OC)c1,79.6% (inactive)
10,Oc1ccccc1-c1nc2c3ccccc3c3ccccc3c2o1,85.8% (inactive)
11,COc1ccc(-c2cc(-c3nnc(SCC(=O)Nc4ccc(/C(C)=N\O)cc4)o3)c3ccccc3n2)cc1,96.3% (inactive)
12,NC(N)=NC(N)=Nc1cc2ccccc2c2ccccc12,54.3% (inactive)
13,O=C1Nc2ccc(Cl)cc2/C1=N/c1nc(-c2ccc(Cl)cc2)cs1,36.9% (inactive)
14,c1ccc(Sc2ncccn2)nc1,92.2% (inactive)
15,COc1cc2c(Nc3ccc(NC(=O)Nc4ccc(Cl)c(C(F)(F)F)c4)c(Cl)c3)ncnc2cc1OCCCN1CCN(C)CC1,73.9% (inactive)
16,CC(C)C1=C[C@@]23CC[C@H]4[C@](C)(COCCC#N)CCC[C@]4(C)[C@H]2C[C@@H]1[C@@H]1[C@H]3[C@@H](OCCC#N)CC[C@@H]1OCCC#N,39.8% (inactive)
17,COc1cc2nc3c(=O)n(CCN(C)C)cnn3c(=O)c2cc1OC,103% (inactive)
18,Cc1nccc2c3ccc(OCc4cn(-c5ccc(Br)cc5)nn4)cc3n(CC(C)C)c12,58.1% (inactive)
19,CC(C)(C)c1nc2c(s1)c1nc(N)ncc1c1ccc(NS(=O)(=O)c3c(F)cccc3F)c(F)c12,65.4% (inactive)

row,SMILES,growth
1,Cc1c(Cl)cccc1NC(=O)c1sc2nc3c(cc2c1N)CCCCCC3,52.2% (inactive)
2,COc1ccc(-c2[nH]c3ccccc3c2C=C(C#N)C#N)cc1,25.8% (inactive)
3,COc1ccc(-c2nnc(N3CCN(C(=O)CN4CCN(c5ccccc5)CC4)CC3)nc2-c2ccc(OC)cc2)cc1,46.7% (inactive)
4,Sc1cccc2cccnc12,55.7% (inactive)
5,COc1ccc2nc(-c3ccc(Cl)cc3)cc(-c3nnc(SC/C(=N/O)c4ccccc4)o3)c2c1,42.7% (inactive)
6,C=C(C)[C@@H]1CC[C@]2(C(=O)NCCCO)CC[C@]3(C)[C@H](CC[C@@H]4[C@@]5(C)CCCNC(C)(C)[C@@H]5CC[C@]43C)[C@@H]12,79.8% (inactive)
7,C=C1C(=O)O[C@H]2[C@H]1CC/C(COC(=O)NCC(=O)Nc1ccc(OC)c(C(N)=O)c1O)=C\CC[C@@]1(C)O[C@@H]21,83.3% (inactive)
8,COc1ccc2nc3c(n2c1)C(=O)C(=O)c1ccccc1-3,14.9% (inactive)
9,COc1ccc(C(C)c2cc(OC)c(OC)c(OC)c2)cc1 (centres undefined),80.2% (inactive)
10,COc1cc(NCC(=O)Nc2cc(Nc3cccc(C(F)(F)F)c3)ncn2)c(Cl)c(OC)c1Cl,94.9% (inactive)
11,O=C1Nc2ccccc2C12C=C(c1ccccc1)Nc1c2c(-c2ccccc2)nn1-c1ccccc1 (centres undefined),96.9% (inactive)
12,CN(C)C1=NCCN1,99.4% (inactive)
13,COc1cc(N=Nc2cc(S(=O)(=O)O)cc3cc(S(=O)(=O)O)cc(O)c23)c(C)cc1N=Nc1c(S(=O)(=O)O)cc2cc(Nc3ccccc3)ccc2c1O,114% (inactive)
14,O=C1NN(c2ccccc2)C(c2ccc(Cl)cc2)N2CCC[C@H]12 (some centres undefined),95.6% (inactive)
15,COc1cc(C(=O)Nc2cc(O)c(C/C=C(\C)CCC=C(C)C)c(O)c2)cc2c1O[C@]1(C)CC[C@@H](O)C(C)(C)[C@H]1C2,40.5% (inactive)
16,COC(=O)CCc1cc(O)c2c(c1)[C@@H](C(=O)OC)[C@H](c1ccc(O)c(O)c1)O2,102% (inactive)
17,Cc1nc2sc(C(=O)Nc3ccccc3Cl)c(N)c2cc1C(C)O (centres undefined),93.1% (inactive)
18,NS(=O)(=O)c1ccc(C2C3=C(CCCC3=O)OC3=C2C(=O)c2ccccc2C3=O)cc1 (centres undefined),-56.7% (active)
